Eight compounds from PubChem BioAssay (NCI) can be followed below.

Assay [1] is described as follows: NCI Yeast Anticancer Drug Screen. Data for the rad50 strain (AID 155).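 Also: 0% = growth of vehicle-only cultures of the same strain.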 The settings on record: S. cerevisiae rad50 strain growth inhibition, stronger effect = higher value. The method in brief:
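Genetically altered yeast (DNA repair pathway); compound treatment; growth inhibition vs vehicle ctrl.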

Assay [2] in a line: NCI Yeast Anticancer Drug Screen. Data for the mec2-1 strain (AID 157). The settings on record: S. cerevisiae mec2-1 strain, stronger effect = higher value. The method in brief: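 Cells of the genetically defined mec2-1 yeast strain are incubated with test compound. Inhibition of growth is calculated against vehicle-treated controls.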
Assay [3] can be described thus: NCI Yeast Anticancer Drug Screen. Data for the sgs1 mgt1 strain (AID 161).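 Also: 0% = growth of cultures given vehicle only.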 The settings on record: S. cerevisiae sgs1 mgt1 strain, stronger effect = higher value. The method in brief: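 Read-out: growth inhibition vs vehicle controls. Cells: mutant yeast strain deficient in DNA damage repair.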
Assay [4] is described as follows: NCI Yeast Anticancer Drug Screen. Data for the cln2 rad14 strain (AID 165).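 Also: 0% = growth equal to vehicle treated cultures.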 As to conditions: S. cerevisiae cln2 rad14 strain, stronger effect = higher value. The method in brief:
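The screen exposed genetically defined yeast (cln2 rad14) to test compounds and scored growth inhibition relative to vehicle-treated controls.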

Assay [5] in a line: NCI Yeast Anticancer Drug Screen. Data for the bub3 strain (AID 167). As to conditions: S. cerevisiae bub3 mutant strain, stronger effect = higher value. In a few lines:
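Yeast carrying a defined mutation is treated with each compound, and growth is compared with that of vehicle-exposed cells to give inhibition.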

Assay [6] can be described thus: NCI Yeast Anticancer Drug Screen. Data for the mlh1 rad18 strain (AID 175). As to conditions: S. cerevisiae mlh1 rad18 strain growth inhibition, stronger effect = higher value. In a few lines:
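Compound-treated yeast growth, normalised to vehicle controls. Strain bears defined DNA repair mutations.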

Where [7] appears, read: at 5.0 µM (retest, dose inferred, filed as 0.5).
The mark [8] stands for this setting: at 50.0 µM (retest, dose inferred, filed as 5.0).

Where “and” joins values, the source holds several entries; their conditions need not be identical. Identical values can stand only once. This is part of a sample that, as a whole, favours compounds with a hit. Of some 79,000 tested, about 15% had one in any assay. Some structures have more than one record in an assay (separate samples or runs), and their calls can disagree. Calls of active or inactive are those of the source. Rule as the data show it: active = growth inhibition above about 70%; inactive = the rest.

Regarding `CC(=O)c1c2ccccc2cc2ccccc12`, the growth inhibition is 7% (inactive) and 61% (inactive) in assay [1] (setting [7]); 74% (active) and 96% (active) in assay [1] (setting [8]); 68.4% (inactive) and 92.3% (active) in assay [1] (at 50.0 µM); 9% (inactive) and 44% (inactive) in assay [2] (setting [7]); 88% (active) and 98% (active) in assay [2] (setting [8]); 79% (active) and 96.5% (active) in assay [2] (at 50.0 µM). The growth inhibition in assay [3] (setting [7]) is 6% (inactive) and 45% (inactive); in assay [3] (setting [8]), 77% (active) and 98% (active); in assay [3] (at 50.0 µM) it was 53% (inactive) and 94.7% (active); in assay [4] (setting [7]), 12% (inactive) and 49% (inactive); in assay [4] (setting [8]) it was 89% (active) and 96% (active); in assay [4] (at 50.0 µM) it was 72.4% (active) and 89.1% (active). Also, the growth inhibition in assay [5] (setting [7]) is 17% (inactive) and 56% (inactive); in assay [5] (setting [8]) it was 95% (active) and 97% (active); in assay [5] (at 50.0 µM), 79.5% (active) and 95.6% (active); in assay [6] (setting [7]), 9% (inactive) and 46% (inactive); in assay [6] (setting [8]), 94% (active) and 97% (active); in assay [6] (at 50.0 µM) it was 75% (active) and 96.2% (active).
For `CCOc1ccc2ccccc2c1C(Cc1ccc(Cl)cc1)NCCO` (stereo unspecified), the growth inhibition in assay [1] (setting [7]) is -1% (inactive); in assay [1] (setting [8]), -1% (inactive); in assay [1] (at 50.0 µM) it was 89.3% (active); in assay [2] (setting [7]), -2% (inactive); in assay [2] (setting [8]) it was 6% (inactive); in assay [2] (at 50.0 µM), 93.5% (active). Besides, the growth inhibition in assay [3] (setting [7]) is -21% (inactive); in assay [3] (setting [8]), 2% (inactive); in assay [3] (at 50.0 µM), 94.3% (active); in assay [4] (setting [7]) it was 1% (inactive); in assay [4] (setting [8]), -7% (inactive); in assay [4] (at 50.0 µM), 98.6% (active). The growth inhibition in assay [5] (setting [7]) was -2% (inactive); in assay [5] (setting [8]) it was -3% (inactive); in assay [5] (at 50.0 µM), 94.7% (active); in assay [6] (setting [7]), 1% (inactive); in assay [6] (setting [8]) it was 22% (inactive); in assay [6] (at 50.0 µM), 98.5% (active).
For `O=C(O)C1(Cc2ccccc2)Cc2cc3c(cc2C1)CCC3`, the growth inhibition in assay [1] (setting [7]) is 5% (inactive); in assay [1] (setting [8]), 5% (inactive); in assay [1] (at 50.0 µM), 90% (active); in assay [2] (setting [7]), -4% (inactive); in assay [2] (setting [8]), -4% (inactive); in assay [2] (at 50.0 µM) it was 92% (active). Further, the growth inhibition was 0% (inactive) in assay [3] (setting [7]); 0% (inactive) in assay [3] (setting [8]); 87.2% (active) in assay [3] (at 50.0 µM); 2% (inactive) in assay [4] (setting [7]); 2% (inactive) in assay [4] (setting [8]); 89% (active) in assay [4] (at 50.0 µM). The growth inhibition in assay [5] (setting [7]) is -17% (inactive); in assay [5] (setting [8]) it was -17% (inactive); in assay [5] (at 50.0 µM), 89.7% (active); in assay [6] (setting [7]), 8% (inactive); in assay [6] (setting [8]), 8% (inactive); in assay [6] (at 50.0 µM) it was 84.8% (active).
As for `N#Cc1c(/N=C/c2ccccc2Cl)sc2c1CCC2`, the growth inhibition was 18% (inactive) in assay [1] (setting [7]); -14% (inactive) in assay [1] (setting [8]); 20.1% (inactive) in assay [1] (at 50.0 µM); -14% (inactive) in assay [2] (setting [7]); -4% (inactive) in assay [2] (setting [8]); -0.55% (inactive) in assay [2] (at 50.0 µM). In addition, the growth inhibition in assay [3] (setting [7]) was -1% (inactive); in assay [3] (setting [8]) it was 10% (inactive); in assay [3] (at 50.0 µM) it was 12.1% (inactive); in assay [4] (setting [7]) it was 26% (inactive); in assay [4] (setting [8]), 11% (inactive); in assay [4] (at 50.0 µM), 4.2% (inactive). In addition, the growth inhibition in assay [5] (setting [7]) was 0% (inactive); in assay [5] (setting [8]), -10% (inactive); in assay [5] (at 50.0 µM) it was 23.9% (inactive); in assay [6] (setting [7]), -1% (inactive); in assay [6] (setting [8]), -20% (inactive); in assay [6] (at 50.0 µM), 13.2% (inactive).
As for `CC1=CC(C)=Nc2ccc(Cl)cc2N1`, the growth inhibition was -2% (inactive) in assay [1] (setting [7]); 9% (inactive) in assay [1] (setting [8]); -1.1% (inactive) and 52% (inactive) in assay [1] (at 50.0 µM); 2% (inactive) in assay [2] (setting [7]); 2% (inactive) in assay [2] (setting [8]); 11.4% (inactive) and 2.6% (inactive) in assay [2] (at 50.0 µM). The growth inhibition in assay [3] (setting [7]) is -4% (inactive); in assay [3] (setting [8]), -1% (inactive); in assay [3] (at 50.0 µM), -5.1% (inactive) and 41% (inactive); in assay [4] (setting [7]), 1% (inactive); in assay [4] (setting [8]), 7% (inactive); in assay [4] (at 50.0 µM), -15.9% (inactive) and -11.8% (inactive). Also, the growth inhibition in assay [5] (setting [7]) was -2% (inactive); in assay [5] (setting [8]) it was -7% (inactive); in assay [5] (at 50.0 µM) it was -2.9% (inactive) and 21.6% (inactive); in assay [6] (setting [7]), -2% (inactive); in assay [6] (setting [8]) it was 7% (inactive); in assay [6] (at 50.0 µM), 9.35% (inactive) and 75.1% (active).
For `O=C1C=CC(=O)C(C2OC(=O)C(Br)=C2Br)=C1` (stereo unspecified), the growth inhibition is -14% (inactive) in assay [1] (setting [7]); 18% (inactive) in assay [1] (setting [8]); 6.95% (inactive) in assay [1] (at 50.0 µM); -21% (inactive) in assay [2] (setting [7]); -17% (inactive) in assay [2] (setting [8]); 5.5% (inactive) in assay [2] (at 50.0 µM). Moreover, the growth inhibition in assay [3] (setting [7]) was -18% (inactive); in assay [3] (setting [8]) it was -1% (inactive); in assay [3] (at 50.0 µM), -3.45% (inactive); in assay [4] (setting [7]), -10% (inactive); in assay [4] (setting [8]), -10% (inactive); in assay [4] (at 50.0 µM), -17.7% (inactive). In addition, the growth inhibition in assay [5] (setting [7]) was -9% (inactive); in assay [5] (setting [8]) it was 7% (inactive); in assay [5] (at 50.0 µM), 13.6% (inactive); in assay [6] (setting [7]), -25% (inactive); in assay [6] (setting [8]), 46% (inactive); in assay [6] (at 50.0 µM), 12.4% (inactive).
As to `O=[N+]([O-])c1cc2c(cc1S(=O)(=O)O)C1C(C3C2C2(Cl)C(Cl)=C(Cl)C3(Cl)C2(Cl)Cl)C2(Cl)C(Cl)=C(Cl)C1(Cl)C2(Cl)Cl` (stereo unspecified), the growth inhibition in assay [1] (setting [7]) was -3% (inactive); in assay [1] (setting [8]) it was 10% (inactive); in assay [1] (at 50.0 µM), 66.2% (inactive); in assay [2] (setting [7]) it was -10% (inactive); in assay [2] (setting [8]) it was 26% (inactive); in assay [2] (at 50.0 µM), 69.9% (inactive). Besides, the growth inhibition is 22% (inactive) in assay [3] (setting [7]); 41% (inactive) in assay [3] (setting [8]); 72.5% (active) in assay [3] (at 50.0 µM); 34% (inactive) in assay [4] (setting [7]); 41% (inactive) in assay [4] (setting [8]); 54.2% (inactive) in assay [4] (at 50.0 µM). Moreover, the growth inhibition in assay [5] (setting [7]) was -1% (inactive); in assay [5] (setting [8]) it was 44% (inactive); in assay [5] (at 50.0 µM), 71.2% (active); in assay [6] (setting [7]), 8% (inactive); in assay [6] (setting [8]), 57% (inactive); in assay [6] (at 50.0 µM) it was 67.3% (inactive).
Regarding `O=C1OC(c2ccc(O)cc2)(c2ccc(O)cc2)c2cccc3cccc1c23`, the growth inhibition in assay [1] (setting [7]) was 25% (inactive); in assay [1] (setting [8]), 99% (active); in assay [1] (at 50.0 µM), 99% (active); in assay [2] (setting [7]), 11% (inactive); in assay [2] (setting [8]), 99% (active); in assay [2] (at 50.0 µM), 99.2% (active). The growth inhibition is 17% (inactive) in assay [3] (setting [7]); 99% (active) in assay [3] (setting [8]); 99% (active) in assay [3] (at 50.0 µM); 14% (inactive) in assay [4] (setting [7]); 99% (active) in assay [4] (setting [8]); 98.9% (active) in assay [4] (at 50.0 µM). The growth inhibition in assay [6] (setting [7]) was 23% (inactive); in assay [6] (setting [8]) it was 99% (active); in assay [6] (at 50.0 µM), 98.3% (active).
